# Test results from the supplement of paper PMC12808144.
# Unmarked numbers belong to inactive results.
# Legend:
# Mel-DCC-11 = test: cell viability relative to DMSO control (fraction of DMSO control); higher = less cytotoxic, active = 0.5 or less; conditions: 1 µM; 120 h
# Method in brief: (§1)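 The screen used 384-well plates acoustically pre-spotted with 315 approved anti-cancer drugs from TargetMol, each at 1 µM in duplicate. Into each well went 40 µl of cells, 2500 NHEM-hTERT immortalized melanocytes or 1500 of patient-derived Mel-DCC-11 or its resistant subline Mel-DCC-11-R, and plates were kept 120 h, with the subline also tested alongside 8 µM of its selecting drug. Readout was by ATPlite 1step luminescence. Viability values were normalised to vehicle-treated controls and averaged between duplicates.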
# NHEM-hTERT = test: as above; conditions: 1 µM; 120 h
# Method in brief: as §1
# Mel-DCC-11-R = test: cell viability relative to DMSO control (fraction of DMSO control); higher = less cytotoxic, active = 0.8 or less; conditions: 1 µM, 120 h
# Method in brief: as §1
Compound,cell viability (Mel-DCC-11),cell viability (NHEM-hTERT),cell viability (Mel-DCC-11-R; vemurafenib co-treatment 0 µM),cell viability (Mel-DCC-11-R; vemurafenib co-treatment 8 µM)
CCCC(=O)O[C@]1(C(=O)CO)CC[C@H]2[C@@H]3CCC4=CC(=O)CC[C@]4(C)[C@H]3[C@@H](O)C[C@@]21C [Hydrocortisone butyrate],1.4,0.973,1.21,1.14
CC(C)CN(C[C@@H](O)[C@H](Cc1ccccc1)NC(=O)O[C@H]1CCOC1)S(=O)(=O)c1ccc(N)cc1 [Amprenavir],,0.952,,
COc1cc(C[C@H]2C(=O)OC[C@@H]2Cc2ccc(OC)c(OC)c2)ccc1O [Arctigenin],3.4,1.21,1.01,0.855
CC1=C(/C=C/C(C)=C/C=C/C(C)=C/C(=O)O)C(C)(C)CCC1 [Tretinoin],1.5,0.953,0.946,1.19
CC(=O)O[C@]1(C(C)=O)CC[C@H]2[C@@H]3CCC4=CC(=O)CCC4=C3[C@@H](c3ccc(N(C)C)cc3)C[C@@]21C [Ulipristal acetate],,0.967,,
CC(C)C[C@H](NC(=O)CNC(=O)c1cc(Cl)ccc1Cl)B(O)O [Ixazomib],0.0361 (active),0.0856 (active),0.13 (active),0.0834 (active)
COc1cc2c(Oc3ccc4[nH]c(C)cc4c3F)ncnc2cc1OCCCN1CCCC1 [Cediranib],,0.891,,
CN(CCOc1ccc(CC2SC(=O)NC2=O)cc1)c1ccccn1.O=C(O)/C=C\C(=O)O (stereo not given) [Rosiglitazone maleate],,1.06,,
COc1ccc(C(Cl)=C(c2ccc(OC)cc2)c2ccc(OC)cc2)cc1 [Chlorotrianisene],0.717,0.795,0.86,0.833
Cn1nnc2c(C(N)=O)ncn2c1=O [Temozolomide],,1.01,,
Nc1nc(=S)c2[nH]cnc2[nH]1 [Thioguanine],,1.06,,
CCN(CC)CCNC(=O)c1c(C)[nH]c(/C=C2\C(=O)Nc3ccc(F)cc32)c1C.C[C@@H](CC(=O)O)C(=O)O [Sunitinib Malate],,1.03,,
OC[C@H]1O[C@@H](n2cnc3c2NC=NC[C@H]3O)C[C@@H]1O [Pentostatin],1.12,1.1,0.905,1.2
COc1cc2nccc(Oc3ccc(NC(=O)NC4CC4)c(Cl)c3)c2cc1C(N)=O [Lenvatinib],1.26,0.784,1.03,1.17
O=NN(CCCl)C(=O)NCCCl [Carmustine],1.16,0.992,0.987,1.02
COc1ccc2cc1Oc1ccc(cc1)C[C@H]1c3c(cc4c(c3Oc3cc5c(cc3OC)CCN(C)[C@@H]5C2)OCO4)CCN1C [Cepharanthine],,1.13,,
O=C(CCCCCCNC(=O)c1cnc(N(c2ccccc2)c2ccccc2)nc1)NO [Rocilinostat],0.614,0.847,0.681 (active),0.644 (active)
CC#CC(=O)N1CCC[C@H]1c1nc(-c2ccc(C(=O)Nc3ccccn3)cc2)c2c(N)nccn12 [Acalabrutinib],1.12,1,1.04,1
CC(C)=CCC/C(C)=C/CC/C(C)=C/CC/C(C)=C/CC1=C(C)C(=O)c2ccccc2C1=O [Menatetrenone],,1.02,,
CC(C)C[C@H](NC(=O)[C@@H](O)[C@H](N)Cc1ccccc1)C(=O)O [Ubenimex],0.792,0.944,1.12,0.942
COc1ccc(C[C@H](N)C(=O)N[C@H]2[C@@H](O)[C@H](n3cnc4c(N(C)C)ncnc43)O[C@@H]2CO)cc1.Cl.Cl [Puromycin dihydrochloride],0.246 (active),0.467 (active),0.309 (active),0.58 (active)
CC/C(=C(\c1ccc(O)cc1)c1ccc(OCCNC)cc1)c1ccccc1 [(E/Z)-Endoxifen],1.05,0.88,1.15,1.14
CS(=O)(=O)c1ccc(C2=C(c3ccccc3)C(=O)OC2)cc1 [Rofecoxib],,0.925,,
N#CC1(c2ccc(NC(=O)c3cccnc3NCc3ccncc3)cc2)CCCC1 [Apatinib],1.03,0.966,1.14,1.13

Compound,cell viability (Mel-DCC-11),cell viability (NHEM-hTERT),cell viability (Mel-DCC-11-R; vemurafenib co-treatment 0 µM),cell viability (Mel-DCC-11-R; vemurafenib co-treatment 8 µM)
CCOC(=O)c1ccc(C#Cc2ccc3c(c2)C(C)(C)CCS3)nc1 [Tazarotene],,1.16,1.09,1.23
CC1=C(/C=C/C(C)=C/C=C/C(C)=C/C=C/C=C(C)/C=C/C=C(C)/C=C/C2=C(C)CCCC2(C)C)C(C)(C)CCC1 [Beta-Carotene],,0.916,0.829,0.851
CC(C)(S)[C@@H](N)C(=O)O [Artamine],,1.08,1.12,1.25
O=c1c(-c2ccc(O)cc2)coc2cc(O)cc(O)c12 [Genistein],,1.1,0.984,1.02
[Cl][Pt+2][Cl] [Cisplatin],,1.04,1.08,1.28
Cc1nc(Nc2ncc(C(=O)Nc3c(C)cccc3Cl)s2)cc(N2CCN(CCO)CC2)n1.O [Dasatinib monohydrate],,0.506,1.65,1.54
C=C1CC[C@@H]2[C@](C)(CO)[C@H](O)CC[C@@]2(C)[C@@H]1C/C=C1/C(=O)OC[C@H]1O [Andrographolide],,1.17,0.887,1.02
C#C[C@]1(O)CC[C@H]2[C@@H]3CCc4cc(OC5CCCC5)ccc4[C@H]3CC[C@@]21C [Quinestrol],,0.894,0.953,1
CC(=O)c1c(C)c2cnc(Nc3ccc(N4CCNCC4)cn3)nc2n(C2CCCC2)c1=O.O=S(=O)(O)CCO [Palbociclib Isethionate],,1.03,1.6,1.19
Cc1ccc(NC(=O)c2ccc(CN3CCN(C)CC3)cc2)cc1Nc1nc(-c2cccnc2)cs1 [Masitinib],,0.801,1.1,0.944
Nc1cccc2c1C(=O)N(C1CCC(=O)NC1=O)C2=O (stereo not given) [Pomalidomide],,1.15,1,1.25
Cc1ccc(-c2ncc(Cl)cc2-c2ccc(S(C)(=O)=O)cc2)cn1 [Etoricoxib],,1.17,1.11,1.06
CS(=O)(=O)CCNCc1ccc(-c2ccc3ncnc(Nc4ccc(OCc5cccc(F)c5)c(Cl)c4)c3c2)o1 [Lapatinib],,0.822,1.12,0.841
CC(O)(P(=O)([O-])O)P(=O)([O-])O.[Na+].[Na+] [Sodium etidronate],,0.984,0.787 (active),0.91
Oc1ccc(/C=C/c2cc(O)cc(O)c2)cc1 [Resveratrol],,1,0.914,1.16
CN(C)CCOc1ccc(/C(=C(/CCCl)c2ccccc2)c2ccccc2)cc1.O=C(O)CC(O)(CC(=O)O)C(=O)O [Toremifene citrate],,0.992,0.981,1.19
CC(COc1ccccc1)N(CCCl)Cc1ccccc1.Cl (stereo not given) [Phenoxybenzamine hydrochloride],,1.13,1,1.15
CC[C@H](Nc1ncnc2[nH]cnc12)c1nc2cccc(F)c2c(=O)n1-c1ccccc1 [Idelalisib],,0.983,1.07,0.961
CO[C@H]1C[C@@H]2CC[C@@H](C)[C@@](O)(O2)C(=O)C(=O)N2CCCC[C@H]2C(=O)O[C@H]([C@H](C)C[C@@H]2CC[C@@H](OCCO)[C@H](OC)C2)CC(=O)[C@H](C)/C=C(\C)[C@@H](O)[C@@H](OC)C(=O)[C@H](C)C[C@H](C)/C=C/C=C/C=C/1C [Everolimus],,0.964,1.57,0.834
COC(=O)C[C@](O)(CCCC(C)(C)O)C(=O)O[C@@H]1C(OC)=CC23CCCN2CCc2cc4c(cc2[C@H]13)OCO4 (stereo not given in full) [Homoharringtonine],,0.228 (active),0.0454 (active),0.0543 (active)
Nc1ncnc2c1ncn2[C@@H]1O[C@H](CO)[C@@H](O)[C@@H]1O [Vidarabine],,1.02,1.11,1.1
C#Cc1cccc(Nc2ncnc3cc4c(cc23)OCCOCCOCCO4)c1 [Icotinib],,1.18,1.1,0.849
CNC(=O)c1cc(Oc2ccc(NC(=O)Nc3ccc(Cl)c(C(F)(F)F)c3)c(F)c2)ccn1 [Regorafenib],,0.792,0.909,0.82
